# Several values for one entry are separate records, joined by “and”; a condition that tells them apart may be missing. Equal entries are not always repeated. Records with an inconclusive call do not appear. A structure can be active in one record and inactive in another. Activity calls are given as the source filed them. The call rests on the fitted dose curve; in most records, active means well fitted curve in the direction sought with a large enough effect; inconclusive means small, poorly fitted or top-dose-only effect, or another doubt; inactive means no such curve, though single readings can be large; an effect the other way counts as inactive or inconclusive.
# Columns and labels:
# [1] = target: Calcium and integrin-binding protein 1 (Homo sapiens) (UniProt Q99828); test: Primary qHTS for Identification of Calcium Integrin Binding Protein 1 (CIB1) Competitor (AID 1508620);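 on activity change, negative = inhibition: GST tagged CIB1 binding a fluorescein labelled alphaIIb integrin peptide tracer; top concentration of the series differs between compounds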
# Chain of Calcium and integrin-binding protein 1 (Homo sapiens) (Q99828 whole entry, looked up): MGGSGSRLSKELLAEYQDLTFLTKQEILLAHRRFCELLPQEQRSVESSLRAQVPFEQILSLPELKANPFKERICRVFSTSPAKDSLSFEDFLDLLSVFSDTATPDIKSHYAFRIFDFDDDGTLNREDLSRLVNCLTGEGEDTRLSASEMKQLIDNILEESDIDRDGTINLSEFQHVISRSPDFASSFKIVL
# Procedure, shortened: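 Fluorescence polarization competition: GST-tagged CIB1 (1 uM final) preincubated with compound 15 min at room temperature, then FITC-labelled alphaIIb peptide (100 nM final) added. After 15 min at room temperature, polarization read at Ex 480/Em 540.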
# [2] = Primary qHTS for inhibitors of nuclear receptor binding SET domain protein 2 (NSD2) in an isogenic RCH-ACV NSD2 p.E1099K mutant (9B) (AID 1645876); further: nearly all actives have a fitted effect of over 70% in size
# [3] = Primary qHTS for inhibitors of nuclear receptor binding SET domain protein 2 (NSD2) in an RCH-ACV wild type WT cells (2C) (AID 1645877); further: nearly all actives have a fitted effect of over 70% in size
# On the % scale 0 is the no-effect control and ±100 the full control effect; potency means the concentration at half of the fitted maximal effect.
Compound,Potency [1],Potency [2],Potency [3],"activity change, negative = inhibition [1]","activity change, negative = viability loss [2]","activity change, negative = cell killing [3]"
C=C1C(=O)O[C@@H]2C[C@H](C)C3=CC(=O)[C@H](O)[C@@]3(C)C[C@H]12,inactive,25.8 µM (active),18.3 µM (active),,,
C=C1CC[C@@H](O)[C@]2(C)CC[C@H]3C(=C)C(=O)O[C@@H]3[C@@H]12,inactive,20.5 µM (active),16.3 µM (active),,,
COc1ccc(C2=NC(c3ccc(Cl)cc3)C(c3ccc(Cl)cc3)N2C(=O)N2CCNC(=O)C2)c(OC(C)C)c1 (stereo unspecified),inactive,5.78 µM (active),2.58 µM (active),,,
CC(C)CC(=O)c1c(O)cc2c(c1O)C(CC(C)C)C1=C(O2)C(C)(C)C(=O)C(C)(C)C1=O (stereo unspecified),inactive,10 µM (active),7.96 µM (active),,,
CN[C@@H]1[C@H](O[C@H]2[C@H](O[C@@H]3[C@@H](O)[C@H](O)[C@@H](N=C(N)N)[C@H](O)[C@H]3N=C(N)N)O[C@@H](C)[C@]2(O)CO)O[C@@H](CO)[C@H](O)[C@H]1O,inactive,inactive,inactive,,,
CC(=O)O[C@@H]1[C@@H](OC(C)=O)[C@H](C)O[C@@H](O[C@H]2[C@@H]3C=CO[C@@H](O[C@@H]4O[C@H](CO)[C@@H](O)[C@H](O)[C@H]4O)[C@@H]3[C@@]3(CO)O[C@@H]23)[C@@H]1OC(=O)/C=C/c1ccccc1,inactive,6.82 µM (active),4.83 µM (active),,,
C=C1CO[C@@]2(O[C@H]3CC4C5CC=C6C[C@@H](O)C[C@@H](O[C@@H]7OC[C@H](O)[C@H](O[C@@H]8OC[C@@H](O)[C@H](O)[C@H]8O)[C@H]7O[C@@H]7O[C@@H](C)[C@H](OC(C)=O)[C@@H](OC(C)=O)[C@H]7OC(C)=O)[C@]6(C)C5CC[C@]4(C)[C@@H]3[C@@H]2C)[C@@H](O)[C@H]1OC1OC(C)C(O)C(O)C1O (stereo partly specified),,2.18 µM (active),2.18 µM (active),-5.12% [at 12.4 µM] (inactive),,
CC(=O)OC1CC(C)(C(=O)O)CC2C3=CC(=O)C4C5(C)CCC(OC6OC(C(=O)O)C(O)C(O)C6OC6OC(C(=O)O)C(O)C(O)C6O)C(C)(C)C5CCC4(C)C3(C)CCC12C (stereo unspecified),inactive,,,,-3.77% [at 9.23 µM] (inactive),-8.59% [at 9.23 µM] (inactive)
Cn1ncc(Cl)c1-c1cc(C(=O)N[C@H](CN)Cc2ccc(F)c(F)c2)sc1Cl,inactive,1.63 µM (active) and 1.05 µM (active),2.05 µM (active) and 1.05 µM (active),,,
CC(=O)C=C=C1C(C)(C)CC(O)CC1(C)O[C@@H]1O[C@H](CO[C@H]2OC[C@](O)(CO)[C@H]2O)[C@@H](O)[C@H](O)[C@H]1O (stereo partly specified),inactive,inactive,inactive,,,
CC1CCC/C=C/C(=O)c2c(O)cc(O)cc2CC(=O)O1 (stereo unspecified),inactive,2.9 µM (active),2.05 µM (active),,,
C/C1=C/CCC2=CC(OC2=O)C(C)(C)/C=C/C1=O (stereo unspecified),inactive,0.578 µM (active),0.459 µM (active),,,
Cc1cc2c(c(=O)o1)C=C1CC[C@H]([C@H](C)Cn3cnc(=N)c4[nH]cnc43)C[C@@H]1O2,inactive,inactive,inactive,,,
C#CCCCn1cc(-c2cccc3c2N[C@H](C)CC(=O)N3)cn1,inactive,23 µM (active),14.5 µM (active),,,
C/C(=C/CO)CCC1C(C)CCC2C(C)(C)CCCC12C (stereo unspecified),inactive,inactive,inactive,,,
COC(=O)C1=COC(O[C@@H]2O[C@H](CO[C@@H]3O[C@H](COC(=O)/C=C\c4ccc(O)cc4)[C@@H](O)[C@H](O)[C@H]3O)[C@@H](O)[C@H](O)[C@H]2O)C2C(CO)=CCC12 (stereo partly specified),inactive,inactive,inactive,,,
C=C[C@]1(C)C[C@H](O)[C@H]2C(=C)C(=O)O[C@@H]2[C@H]1C(=C)CO,inactive,18.3 µM (active),14.5 µM (active),,,
COc1cc2nc(N3CCN(C(=O)c4ccco4)C4CCCCC43)nc(N)c2cc1OC (stereo unspecified),inactive,2.3 µM (active),3.65 µM (active),,,
Nc1ncnc2c1nc(Cl)n2C1OC2COP(=O)(O)OC2C1O (stereo unspecified),inactive,2.05 µM (active),2.9 µM (active),,,
C1=C/COCc2cc(ccc2OCCN2CCCC2)Nc2nccc(n2)-c2cccc(c2)COC/1,inactive,325 nM (active) and 417 nM (active),258 nM (active) and 417 nM (active),,,
COc1ccc(C(=O)O[C@H]2C=COC=C3C=C4C(=O)N(C)C(=S)C(=O)N4[C@@H]32)cc1Oc1cc(C=O)ccc1O,22.4 µM (active),6.32 µM (active),2.82 µM (active),,,

Compound,Potency [1],Potency [2],Potency [3],"activity change, negative = inhibition [1]","activity change, negative = viability loss [2]","activity change, negative = cell killing [3]"
C[C@@H]1CC[C@@]23CC[C@]4(C)[C@@](C=CC5[C@@]6(C)CC[C@H](O)C(C)(C)C6CC[C@]54C)(OC2=O)C3[C@H]1C (stereo partly specified),inactive,inactive,inactive,,,
CC1(CO)CC2C(O)C3=C(CC(C)(O)C2C1)C(=O)OC3 (stereo unspecified),inactive,inactive,inactive,,,
COc1cccc(-c2cc(F)ccc2C2Cc3nc(N)nc(C)c3C(=O)N2)n1 (stereo unspecified),inactive,0.0525 µM (active),0.059 µM (active),,,
CCNC(=O)C#Cc1ccc2c(C(=Nc3ccc(CN(C)C)cc3)c3ccccc3)c(O)[nH]c2c1,inactive,0.512 µM (active),0.0102 µM (active),,,
C=C1C(=O)O[C@H]2C1CCC(C)=C1C(=O)C=C(C)[C@@]12O (stereo partly specified),inactive,20.5 µM (active),12.9 µM (active),,,
CC(=O)CC(=O)Nc1ccc(Cl)c(C(F)(F)F)c1,inactive,20.5 µM (active),10.3 µM (active),,,
COc1cc(O)c2c(c1)C1OC1C[C@H](O)[C@H](O)C(=O)/C=C\C[C@H](C)OC2=O (stereo partly specified),inactive,3.25 µM (active),2.05 µM (active),,,
Cn1ncc2cc(-c3cnc(N)c(Cl)c3N3CCC4(CCNC4=O)CC3)ccc21,inactive,2.05 µM (active) and 3.72 µM (active),0.0934 µM (active),,,
CC(=O)C1=C(O)C=C2Oc3c(C(C)=O)c(O)c(C)c(O)c3[C@]2(C)C1=O,inactive,inactive,inactive,,,
CC(C)CCNC(=O)c1ccc2c(c1)nc(Nc1n[nH]c3ccc(-c4ccccc4OC(F)(F)F)cc13)n2C1CCC(O)CC1 (stereo unspecified),inactive,10.3 µM (active),14.5 µM (active),,,
CCc1cccc(CC)c1-n1c(C=C(C)C)c(C(=O)N2CCNCC2)cc(-c2nc(-c3ccc(C(F)(F)F)cc3)cs2)c1=O,inactive,8.93 µM (active),10 µM (active),,,
CO[C@H]1[C@@H](O)[C@H](O[C@H]2CC[C@@]3(C)C(CCC4C3CC[C@]35COC6(COC(=O)C6)C3CCC45O)C2)O[C@@H](C)[C@@H]1OC1OC(CO)C(OC2OC(CO)C(O)C(O)C2O)C(O)C1O (stereo partly specified),inactive,3.88 µM (active),3.88 µM (active),,,
O=C(NCCCc1ccccc1)c1cccc(-c2cc(O)c3ncccc3c2)c1,inactive,12.9 µM (active),3.65 µM (active),,,
Nc1nc(NC2CC2)cc(-c2cccc(Cl)c2Cl)n1,inactive,4.59 µM (active),2.58 µM (active),,,
C=C1C(=O)OC2/C=C(\COC(C)=O)CC/C=C(\C=O)CC(OC(=O)C(C)CC)C12 (stereo unspecified),inactive,3.17 µM (active),2 µM (active),,,
CC#CCn1c(N2CCCC(N)C2)nc2c1c(=O)n(Cc1nc(C)c3ccccc3n1)c(=O)n2C (stereo unspecified),inactive,inactive,inactive,,,
C[C@@H]1COCCN1c1cc(=O)n2c(n1)N(Cc1cncc(Cl)c1)[C@H](C(F)(F)F)CC2,inactive,6.51 µM (active),6.51 µM (active) and inactive,,,
CC(=O)NC(C(=O)O[C@H]1CCC(C)(C)[C@@H]2CC=C3C(=O)OCC3(O)[C@@]12C)C(C)C (stereo partly specified),inactive,8.01 µM (active),12.7 µM (active),,,
CN(C)C(=O)C(=O)c1cn(C)c2cc(Cl)c(C(=O)N3CCC(Cc4ccc(F)cc4)CC3)cc12,inactive,23 µM (active),23 µM (active),,,
C=C(COC(=O)C(O)C(O)CN)C12OC1C1(C)C(=CC2=O)C(O)C(O)CC1C (stereo unspecified),inactive,inactive,inactive,,,
COC(=O)N1CC2(CC2)C[C@H](C(=O)NO)[C@H]1C(=O)N1CCN(c2ccccc2)CC1,inactive,inactive,inactive,,,
